# Values joined by “and” are separate entries in the source; they are usually repeats but may differ in a detail not shown here. Identical values can stand only once. About 85 (1%) of roughly 5,700 compounds were called active. No stated cut-off is given here; in the data, active means p53-positive nuclei above about 36% (passing the limit was not always enough); inactive means the rest. For the sample, actives were picked, then their nearest neighbours and some compounds at random.
# Key:
# [1] = nuclear p53 accumulation, HPV+ cells – imaging, p53-positive nuclei imaging, 24 h, 48 h (AID 1508601); details: 24/48 h
# [2] = target: Cellular tumor antigen p53 (Homo sapiens) (UniProt P04637); assay: as above; details: 24/48 h, stronger effect = higher value
# Sequence of Cellular tumor antigen p53 (Homo sapiens) (P04637 whole entry, looked up): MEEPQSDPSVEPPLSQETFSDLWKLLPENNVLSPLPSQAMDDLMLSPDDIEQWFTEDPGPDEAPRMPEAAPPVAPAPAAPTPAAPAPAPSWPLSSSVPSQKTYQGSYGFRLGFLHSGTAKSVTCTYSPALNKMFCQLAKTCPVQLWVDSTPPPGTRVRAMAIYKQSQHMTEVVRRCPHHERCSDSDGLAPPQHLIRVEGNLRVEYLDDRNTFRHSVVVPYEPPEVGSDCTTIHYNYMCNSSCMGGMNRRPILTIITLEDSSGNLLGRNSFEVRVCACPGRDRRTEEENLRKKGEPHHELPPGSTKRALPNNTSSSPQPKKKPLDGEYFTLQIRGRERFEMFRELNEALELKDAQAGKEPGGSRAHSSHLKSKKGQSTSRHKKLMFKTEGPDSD
# [3] = measured here: cell number at 24 h, Library stock concentration: 80 uM
# [4] = measured here: cell number at 24 h, Library stock concentration: 400 uM
# [5] = measured here: cell number at 24 h, Library stock concentration: 2 mM
# [6] = measured here: cell number at 24 h, Library stock concentration: 3.33 mM
# [7] = measured here: cell number at 24 h, Library stock concentration: 10 mM
# [8] = measured here: cell number at 48 h, Library stock concentration: 80 uM
# [9] = measured here: cell number at 48 h, Library stock concentration: 400 uM
# [10] = measured here: cell number at 48 h, Library stock concentration: 2 mM
# [11] = measured here: cell number at 48 h, Library stock concentration: 3.33 mM
# [12] = measured here: cell number at 48 h, Library stock concentration: 10 mM
# [13] = Library stock concentration: 80 uM
# [14] = Library stock concentration: 400 uM
# [15] = Library stock concentration: 2 mM
# [16] = Library stock concentration: 3.33 mM
# [17] = Library stock concentration: 10 mM
# [18] = measured here: p53 positive nuclei at 24 h, Library stock concentration: 80 uM
# [19] = measured here: p53 positive nuclei at 24 h, Library stock concentration: 400 uM
# [20] = measured here: p53 positive nuclei at 24 h, Library stock concentration: 2 mM
# [21] = measured here: p53 positive nuclei at 24 h, Library stock concentration: 3.33 mM
# [22] = measured here: p53 positive nuclei at 24 h, Library stock concentration: 10 mM
smiles,measurement,setting,value
CC(C)CC(=O)Nc1n[nH]c2c1CN(C(=O)C1CCN(C)CC1)C2(C)C,"nuclei count, normalised",[1]; [3],90.1%
same,"nuclei count, normalised",[1]; [4],79.8%
same,"nuclei count, normalised",[1]; [5],61%
same,"nuclei count, normalised",[1]; [6],45.9%
same,"nuclei count, normalised",[1]; [7],39.3%
same,"nuclei count, normalised",[1]; [8],91.5%
same,"nuclei count, normalised",[1]; [9],71.9%
same,"nuclei count, normalised",[1]; [10],44.9%
same,"nuclei count, normalised",[1]; [11],31.6%
same,"nuclei count, normalised",[1]; [12],23.2%
same,"p53-positive nuclei, normalised",[2]; [13],-0.0742% (inactive)
same,"p53-positive nuclei, normalised",[2]; [14],0.409% (inactive)
same,"p53-positive nuclei, normalised",[2]; [15],5.57% (inactive)
same,"p53-positive nuclei, normalised",[2]; [16],45.4% (inactive)
same,"p53-positive nuclei, normalised",[2]; [17],3.79% (inactive)
same,"p53-positive nuclei, normalised",[2]; [18],-0.129%
same,"p53-positive nuclei, normalised",[2]; [19],0.453%
same,"p53-positive nuclei, normalised",[2]; [20],0.779%
same,"p53-positive nuclei, normalised",[2]; [21],13.5%
same,"p53-positive nuclei, normalised",[2]; [22],0.472%
Cc1nc(Nc2n[nH]c3c2CN(C(=O)NC(CN(C)C)c2ccccc2)C3(C)C)c2sccc2n1 (configuration not stated),"nuclei count, normalised","[1]; measured here: cell number at 24 h, Library stock concentration: 46 uM",105%
same,"nuclei count, normalised",[1]; [3],95.1%
same,"nuclei count, normalised","[1]; measured here: cell number at 24 h, Library stock concentration: 278 uM",96.3%
same,"nuclei count, normalised",[1]; [4],85.6%
same,"nuclei count, normalised","[1]; measured here: cell number at 24 h, Library stock concentration: 1.67 mM",75.5%
same,"nuclei count, normalised",[1]; [5],66.2%
same,"nuclei count, normalised",[1]; [6],47.2%
same,"nuclei count, normalised",[1]; [7],45.2% and 45.1%
same,"nuclei count, normalised","[1]; measured here: cell number at 48 h, Library stock concentration: 46 uM",108%
same,"nuclei count, normalised",[1]; [8],96.4%
same,"nuclei count, normalised","[1]; measured here: cell number at 48 h, Library stock concentration: 278 uM",99.1%
same,"nuclei count, normalised",[1]; [9],92.2%
same,"nuclei count, normalised","[1]; measured here: cell number at 48 h, Library stock concentration: 1.67 mM",72.1%
same,"nuclei count, normalised",[1]; [10],63.4%
same,"nuclei count, normalised",[1]; [11],37.3%
same,"nuclei count, normalised",[1]; [12],32.4% and 35.1%
same,"p53-positive nuclei, normalised",[2]; Library stock concentration: 46 uM,-0.184% (inactive)
same,"p53-positive nuclei, normalised",[2]; [13],-0.159% (inactive)
same,"p53-positive nuclei, normalised",[2]; Library stock concentration: 278 uM,-0.101% (inactive)
same,"p53-positive nuclei, normalised",[2]; [14],-0.117% (inactive)
same,"p53-positive nuclei, normalised",[2]; Library stock concentration: 1.67 mM,0.691% (inactive)
same,"p53-positive nuclei, normalised",[2]; [15],2.71% (inactive)
same,"p53-positive nuclei, normalised",[2]; [16],69.1% (active)
same,"p53-positive nuclei, normalised",[2]; [17],18.9% (inactive) and 1.61% (inactive)
same,"p53-positive nuclei, normalised","[2]; measured here: p53 positive nuclei at 24 h, Library stock concentration: 46 uM",0.116%
same,"p53-positive nuclei, normalised",[2]; [18],-0.151%
same,"p53-positive nuclei, normalised","[2]; measured here: p53 positive nuclei at 24 h, Library stock concentration: 278 uM",-0.0682%
same,"p53-positive nuclei, normalised",[2]; [19],0.0839%
same,"p53-positive nuclei, normalised","[2]; measured here: p53 positive nuclei at 24 h, Library stock concentration: 1.67 mM",1.31%
same,"p53-positive nuclei, normalised",[2]; [20],2.05%
same,"p53-positive nuclei, normalised",[2]; [21],6.89%
same,"p53-positive nuclei, normalised",[2]; [22],1.74% and 0.752%

# Source: PubChem BioAssay AID1508601 (ICCB-Longwood Screening Facility, Harvard Medical School, 2020)
